Laboratory results reported in PubChem BioAssay (Tox21).
Inconclusive results are not listed. Calls of active or inactive are those of the source. Unless noted, calls come from the whole dose curve.

Assays:
[1] = Nuclear factor erythroid 2-related factor 2/antioxidant responsive element (Nrf2/ARE) small molecule agonists: qHTS cell viability counter screen in human keratinocytes (AID 1919968; active = well fitted curve in the direction sought with a large enough effect in the repeat runs; an effect the other way counts as inactive or inconclusive; note: nearly all actives have a fitted effect of over 55% in size)
Outline: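 Cells of the KeratinoSens line were plated at 1,500 per well and left for 5 h before compound transfer from DMSO stocks. After a 23 h incubation (37 C, 5% CO2), CellTiter-Fluor was added. Signal was taken as fluorescence intensity 1 h later.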

[2] = Nuclear factor erythroid 2-related factor 2/antioxidant responsive element (Nrf2/ARE) small molecule agonists: luciferase reporter gene qHTS assay in human keratinocytes (AID 1919969); note: nearly all actives have a fitted effect of over 35% in size
[3] = target: Gonadotropin-releasing hormone receptor (Homo sapiens) (UniProt P30968); experiment: Human gonadotropin-releasing hormone receptor (GnRHR) small molecule agonists, calcium flux assay in GnRHR-HEK293 cells (AID 1920063); note: nearly all actives have a fitted effect of over 35% in size
Gonadotropin-releasing hormone receptor (Homo sapiens), sequence (P30968 whole entry, looked up): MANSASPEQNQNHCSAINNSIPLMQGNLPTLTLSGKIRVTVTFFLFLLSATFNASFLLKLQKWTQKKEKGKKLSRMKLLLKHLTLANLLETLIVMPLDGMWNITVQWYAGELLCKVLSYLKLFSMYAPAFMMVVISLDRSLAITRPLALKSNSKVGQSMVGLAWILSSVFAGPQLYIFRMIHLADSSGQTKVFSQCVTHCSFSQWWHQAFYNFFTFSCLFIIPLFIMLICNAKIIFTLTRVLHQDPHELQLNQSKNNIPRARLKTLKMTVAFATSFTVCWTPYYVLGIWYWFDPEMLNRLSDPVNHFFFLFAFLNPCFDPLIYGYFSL
Outline: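 Compounds dissolved in DMSO are pin-transferred onto dye-loaded GnRHR-HEK293 cells, which were seeded 18 h before at 37 C/5% CO2. Calcium signal is read as fluorescence intensity at 1 s intervals for 3 min.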

[4] = target: KiSS-1 receptor (Homo sapiens) (UniProt Q969F8); experiment: Human kisspeptin (KISS1R) small molecule agonists, calcium flux assay in KISS1R-HEK293 cells (AID 1920064; active = well fitted curve in the direction sought with a large enough effect in the repeat runs; an effect the other way counts as inactive or inconclusive)
KiSS-1 receptor (Homo sapiens), sequence (Q969F8 whole entry, looked up): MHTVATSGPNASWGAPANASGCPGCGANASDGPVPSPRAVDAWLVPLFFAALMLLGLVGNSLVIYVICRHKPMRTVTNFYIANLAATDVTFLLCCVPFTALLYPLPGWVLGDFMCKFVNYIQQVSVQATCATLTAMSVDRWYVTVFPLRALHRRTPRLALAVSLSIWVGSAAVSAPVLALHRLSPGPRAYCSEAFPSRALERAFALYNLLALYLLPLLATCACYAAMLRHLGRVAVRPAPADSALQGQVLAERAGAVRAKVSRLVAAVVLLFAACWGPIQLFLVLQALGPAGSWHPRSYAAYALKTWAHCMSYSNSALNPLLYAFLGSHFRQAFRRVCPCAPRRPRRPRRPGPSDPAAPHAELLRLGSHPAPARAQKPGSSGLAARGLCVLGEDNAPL
Outline: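 Cell line: HEK293, stable human KISS1R. Dye loading 1 h at 37 C after 18 h culture. Read: kinetic fluorescence, 480/540 nm, 3 min at 1 s intervals.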

[5] = G protein-coupled receptor (GPCR) small molecule agonists, calcium flux assay: HEK293 wild type cell line counter screen (AID 1920065)
Outline: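 Tox21 10K compounds, 15 concentrations each in triplicate, pin-transferred in DMSO onto dye-loaded cells; kinetic read at 480/540 nm for 3 min, 1 s intervals.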

[6] = p53 small molecule agonists, cell-based qHTS assay with human liver microsomes (AID 1963577)
Outline: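 Fluorescence of the beta-lactamase reporter in p53RE-bla cells, detected with LiveBLAzer substrate (2 h, room temperature, dark), served as the read-out after 16 h compound exposure at 37 C with human liver microsomes and NADPH, each 0.5 mg/mL final.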

[7] = p53 small molecule agonists, cell-based qHTS assay with rat liver microsomes (AID 1963578)
Outline: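 Cells carrying a p53 response element–beta-lactamase reporter were plated and rested 5 h, then dosed with compound in DMSO plus rat liver microsomes and NADPH, each at 0.5 mg/mL final. After 16 h at 37 C, LiveBLAzer substrate was added for 2 h.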

[8] = p53 small molecule agonists, cell-based qHTS assay with human liver microsomes: qHTS cell viability counter screen (AID 1963579); note: nearly all actives have a fitted effect of over 45% in size
Outline: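 Cytotoxicity counter screen: p53RE-bla, 4,000 cells/well; 5 h settle, 37 C/5% CO2; cpd + HLM 0.5 mg/mL + NADPH 0.5 mg/mL (final); 16 h, 37 C; CellTiter-Glo, 30 min RT, luminescence.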

[9] = p53 small molecule agonists, cell-based qHTS assay with rat liver microsomes: qHTS cell viability counter screen (AID 1963580); note: nearly all actives have a fitted effect of over 45% in size
Outline: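 Rat liver microsome (0.5 mg/mL final) and NADPH (0.5 mg/mL final) co-incubation with compounds for 16 h at 37 C on HCT-116 p53RE-bla cells; cytotoxicity taken from intracellular ATP luminescence.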

[10] = p53 small molecule agonists, cell-based qHTS assay (AID 1963582; active = well fitted activation curve with a large enough effect in the signal ratio in the repeat runs, not every such curve was filed as active; the % refers to the signal ratio)
Outline: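 16 h compound exposure (37 C) of p53 response element–bla cells, preceded by 5 h recovery at 37 C/5% CO2; read-out via LiveBLAzer B/G FRET substrate, 2 h RT, fluorescence intensity.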

[11] = target: 5-hydroxytryptamine receptor 2A (Homo sapiens) (UniProt P28223); experiment: 5-hydroxytryptamine receptor 2A (HTR2A) small molecule antagonists, cell-based qHTS assay (AID 1963586); note: nearly all actives have a fitted effect of over 45% in size
5-hydroxytryptamine receptor 2A (Homo sapiens), sequence (P28223 whole entry, looked up): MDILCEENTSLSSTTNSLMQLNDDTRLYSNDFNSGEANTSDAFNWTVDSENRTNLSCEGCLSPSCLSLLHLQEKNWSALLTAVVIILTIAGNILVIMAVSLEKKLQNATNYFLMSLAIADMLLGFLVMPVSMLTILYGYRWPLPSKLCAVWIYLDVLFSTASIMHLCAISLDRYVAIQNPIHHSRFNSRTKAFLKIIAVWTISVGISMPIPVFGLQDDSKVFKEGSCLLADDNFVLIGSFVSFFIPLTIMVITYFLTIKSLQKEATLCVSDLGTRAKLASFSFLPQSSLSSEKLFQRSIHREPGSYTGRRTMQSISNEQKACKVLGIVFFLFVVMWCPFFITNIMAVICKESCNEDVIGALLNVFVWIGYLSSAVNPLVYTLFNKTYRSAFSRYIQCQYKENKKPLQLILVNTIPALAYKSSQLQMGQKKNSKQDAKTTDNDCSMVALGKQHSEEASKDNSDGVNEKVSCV
Outline: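 CHO cells stably expressing human HTR2A were plated for 18 h at 37 C, then loaded with calcium dye for 1 h. Compounds were preincubated 5 min at room temperature before DOI (4 nM solution) was added. Kinetic fluorescence was read for 3 min.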

[12] = target: 5-hydroxytryptamine receptor 2A (Homo sapiens) (UniProt P28223); experiment: 5-hydroxytryptamine receptor 2A (HTR2A) small molecule agonists, cell-based qHTS assay (AID 1963587); note: nearly all actives have a fitted effect of over 30% in size
Outline: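 Kinetic calcium-flux fluorescence (2 min, 1 sec intervals) after compound addition in agonist mode. HTR2A-CHO cells were cultured 18 h, then dye-loaded 1 h at 37 C.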

[13] = target: Muscarinic acetylcholine receptor M1 (Homo sapiens) (UniProt P11229); experiment: Cholinergic receptor muscarinic 1 (CHRM1) small molecule antagonists, cell-based qHTS assay (AID 1963588); note: nearly all actives have a fitted effect of over 40% in size
Muscarinic acetylcholine receptor M1 (Homo sapiens), sequence (P11229 whole entry, looked up): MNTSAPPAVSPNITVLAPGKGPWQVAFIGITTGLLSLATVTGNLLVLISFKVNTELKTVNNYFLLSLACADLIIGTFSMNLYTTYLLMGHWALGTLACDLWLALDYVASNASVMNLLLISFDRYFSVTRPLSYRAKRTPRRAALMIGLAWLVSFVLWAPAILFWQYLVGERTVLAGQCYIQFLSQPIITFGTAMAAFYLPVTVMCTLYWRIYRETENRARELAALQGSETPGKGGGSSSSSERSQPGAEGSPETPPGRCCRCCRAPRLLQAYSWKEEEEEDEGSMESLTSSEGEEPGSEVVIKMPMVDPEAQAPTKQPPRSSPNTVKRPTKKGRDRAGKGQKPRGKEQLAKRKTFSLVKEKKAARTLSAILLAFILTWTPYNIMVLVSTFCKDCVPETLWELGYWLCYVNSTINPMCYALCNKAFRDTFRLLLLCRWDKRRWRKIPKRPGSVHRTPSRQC
Outline: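 Compounds were tested at 15 concentrations in three independent runs. Dye-loaded CHRM1-CHO cells were exposed 5 min at room temperature before stimulation by acetylcholine added at 50nM. Intracellular calcium was read kinetically on FDSS for 3 min.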

[14] = target: Muscarinic acetylcholine receptor M1 (Homo sapiens) (UniProt P11229); experiment: Cholinergic receptor muscarinic 1 (CHRM1) small molecule agonists, cell-based qHTS assay (AID 1963589); note: nearly all actives have a fitted effect of over 35% in size
Outline: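 Homogeneous fluorescence calcium flux, agonist mode. Human M1-expressing CHO cells; compound dosed at 15 concentrations, three independent runs; signal sampled every 1 sec.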

[15] = cAMP Responsive Elements (CRE) small molecule agonists, cell-based qHTS assay (AID 1963590)
Outline: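 HEK 293T cells stably bearing CRE-bla were plated at 2,000 cells per well and rested 18 h. Compounds, positive controls or DMSO were added for 3 h at 37 C. LiveBLAzer B/G substrate was then loaded for 2 h at room temperature.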

[16] = cAMP Responsive Elements (CRE) small molecule antagonists, cell-based qHTS assay (AID 1963591; active = well fitted inhibition curve with a large enough effect in the signal ratio in the repeat runs, not every such curve was filed as active; the % refers to the signal ratio)
Outline: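 First, CRE-bla HEK293T cells settled 18 h at 37 C. Next, compound and 0.25 uM final NKH477 were applied for 3 h. Last, LiveBLAzer B/G substrate was loaded for 2 h at room temperature.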

[17] = target: Beta-2 adrenergic receptor (Homo sapiens) (UniProt P07550); experiment: Adrenergic beta2 receptor (ADRB2) small molecule antagonists, cell-based qHTS assay (AID 1963592); note: series mostly up to about 92 µM; nearly all actives have a fitted effect of over 50% in size
Beta-2 adrenergic receptor (Homo sapiens), sequence (P07550 whole entry, looked up): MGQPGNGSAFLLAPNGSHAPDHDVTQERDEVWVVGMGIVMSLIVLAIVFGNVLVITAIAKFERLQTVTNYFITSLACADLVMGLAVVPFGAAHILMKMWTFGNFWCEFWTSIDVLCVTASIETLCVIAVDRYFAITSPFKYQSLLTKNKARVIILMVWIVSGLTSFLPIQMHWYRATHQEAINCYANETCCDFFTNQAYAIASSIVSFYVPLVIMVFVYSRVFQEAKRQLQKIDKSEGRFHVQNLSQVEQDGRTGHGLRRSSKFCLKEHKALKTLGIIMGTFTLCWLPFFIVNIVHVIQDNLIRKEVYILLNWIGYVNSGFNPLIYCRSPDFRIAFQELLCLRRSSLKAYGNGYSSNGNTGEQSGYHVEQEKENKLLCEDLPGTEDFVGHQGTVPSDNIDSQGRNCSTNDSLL
Outline: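 Assay format: CHO-ADRB2 cells, 18-20hr seeding at 37C/5% CO2, then compound plus 1nM isoproterenol agonist mix for 0.5hr RT. Homogeneous time-resolved fluorescence cAMP detection after 1hr, expressed as 665/615 nm ratio.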

[18] = target: D(2) dopamine receptor (Homo sapiens) (UniProt P14416); experiment: Dopamine D2 receptor (DRD2) small molecule agonists, cell-based qHTS assay (AID 1963594); note: nearly all actives have a fitted effect of over 35% in size
D(2) dopamine receptor (Homo sapiens), sequence (P14416 whole entry, looked up): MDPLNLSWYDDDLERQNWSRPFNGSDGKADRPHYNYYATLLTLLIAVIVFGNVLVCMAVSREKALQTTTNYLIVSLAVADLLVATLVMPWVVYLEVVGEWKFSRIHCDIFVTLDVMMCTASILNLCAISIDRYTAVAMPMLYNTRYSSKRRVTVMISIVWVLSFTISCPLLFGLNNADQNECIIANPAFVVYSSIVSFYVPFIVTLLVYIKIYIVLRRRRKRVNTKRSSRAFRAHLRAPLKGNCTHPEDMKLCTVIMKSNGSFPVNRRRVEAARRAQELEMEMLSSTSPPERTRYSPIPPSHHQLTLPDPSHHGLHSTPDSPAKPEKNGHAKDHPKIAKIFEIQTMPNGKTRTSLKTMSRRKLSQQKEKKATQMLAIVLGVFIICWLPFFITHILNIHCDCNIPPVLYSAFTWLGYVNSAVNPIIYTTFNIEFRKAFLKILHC
Outline: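 cAMP accumulation in DRD2-HEK293 cells measured by HTRF after 1 h detection; compounds added 10 min before NKH477 (200nM […]) forskolin-analogue stimulation, 30 min at room temperature, with Ro20-1724 present at 0.1 mM final.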

[19] = target: D(2) dopamine receptor (Homo sapiens) (UniProt P14416); experiment: Dopamine D2 receptor (DRD2) small molecule antagonists, cell-based qHTS assay (AID 1963595; active = well fitted inhibition curve with a large enough effect in the signal ratio in the repeat runs, with a control signal flat; the % refers to the signal ratio)
Outline: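 HEK293 cells stably expressing DRD2, preincubated with 0.1 mM Ro20-1724 and compounds 10 min, were stimulated with 200 nM NKH477 plus 12 nM quinpirole for 30 min at room temperature; cAMP measured by HTRF (665/620 nm).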
% is set by controls: 0 for no effect and ±100 for the full control effect.

C=CC(=O)OCCCCCC
inactive: Potency [1] | Potency [2] | Potency [3] | Potency [4] | Potency [5] | Potency [6] | Potency [7] | Potency [8] | Potency [9] | Potency [10] | Potency [11] | Potency [12] | Potency [13] | Potency [14] | Potency [15] | Potency [16] | Potency [17] | Potency [18] | Potency [19]

O=C(O)/C=C/c1ccc(Cn2ccnc2)cc1
inactive: Potency [1] | Potency [2] | Potency [3] | Potency [4] | Potency [5] | Potency [6] | Potency [7] | Potency [8] | Potency [9] | Potency [10] | Potency [11] | Potency [12] | Potency [13] | Potency [15] | Potency [16] | Potency [17] | Potency [18] | Potency [19]

CCCCOCCCC
inactive: Potency [1] | Potency [2] | Potency [3] | Potency [4] | Potency [5] | Potency [6] | Potency [7] | Potency [8] | Potency [9] | Potency [10] | Potency [11] | Potency [12] | Potency [13] | Potency [14] | Potency [15] | Potency [16] | Potency [17] | Potency [18] | Potency [19]

CC(Cl)COP(=O)(OCC(C)Cl)OCC(C)Cl (stereo not given)
inactive: Potency [1] | Potency [2] | Potency [3] | Potency [4] | Potency [5] | Potency [6] | Potency [7] | Potency [8] | Potency [9] | Potency [10] | Potency [11] | Potency [12] | Potency [13] | Potency [15] | Potency [16] | Potency [17] | Potency [18] | Potency [19]

CO[Si](CCCNCCNCCN)(OC)OC
inactive: Potency [1] | Potency [2] | Potency [3] | Potency [4] | Potency [5] | Potency [6] | Potency [7] | Potency [8] | Potency [9] | Potency [10] | Potency [11] | Potency [12] | Potency [13] | Potency [14] | Potency [16] | Potency [17] | Potency [18] | Potency [19]

CCC(C)S (stereo not given)
inactive: activity change, negative = cytotoxicity [1] -0.322% [at 3.27 µM] | activity, positive = activation [2] -3.8% [at 3.27 µM] | activity change [3] -0.606% [at 2.04 µM, hits give high values] | activation [4] 1.34% [at 2.72 µM] | activation [5] 0.0986% [at 2.04 µM] | activation [6] 0.369% [at 2.33 µM] | activation [7] 1.35% [at 2.33 µM] | activity change, negative = cytotoxicity [8] 2.56% [at 2.33 µM] | activity change, negative = cytotoxicity [9] 2.16% [at 2.33 µM] | activation [10] -0.925% [at 2.33 µM] | activity, negative = inhibition [11] 36.9% [at 2.12 µM] | activation [12] 0.646% [at 2.65 µM] | activity, negative = inhibition [13] 18.7% [at 2.17 µM] | activation [14] 0.317% [at 2.72 µM] | activity change, negative = inhibition [16] -3.11% [at 3.27 µM] | activity change, negative = inhibition [17] -1.77% [at 3.27 µM] | activation [18] 5.57% [at 3.27 µM] | activity change, negative = inhibition [19] 2.46% [at 3.28 µM]
